Measurements: PubChem BioAssay AID1159580 (chemical genetic matrix, 2015)
In all, about 5,500 compounds went through this assay and about 2,000 (36%) were called active. Not shown: some 18% with an inconclusive outcome. Rule as the data show it: active = normalized growth mostly below about 0.91 (no sharp cut-off); inconclusive = no clear call, values can overlap the other calls; inactive = mostly above about 0.92. Some of the results follow.

Experiment: chemical genetic growth profiling, strain panel (AID 1159580);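 also: tested at 20 µM; growth read once vehicle control cultures reached saturation at 30 °C; 1 = growth at the plate median or of vehicle wells; lower values mean less growth of the strain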
Conditions: S. cerevisiae deletion strains, growth OD

Measured: normalized growth

CCCCCCCCCCC[C@@H](C[C@H]1OC(=O)[C@H]1CCCCCC)OC(=O)[C@@H](CC(C)C)NC=O
inactive: locus YAL013W, strain DEP1, stronger effect = lower value 1.05 | locus YAL021C, strain ccr4, stronger effect = lower value 1.01 | locus YAL026C, strain drs2, stronger effect = lower value 1.05 | locus YAL030W, strain snc1, stronger effect = lower value 1.03 | locus YBL061C, strain skt5, stronger effect = lower value 1.02 | locus YBR009C, strain hhf1, stronger effect = lower value 1.04 | locus YBR021W, strain FUR4, stronger effect = lower value 1.05 | locus YBR023C, strain chs3, stronger effect = lower value 0.994 | locus YBR171W, strain sec66, stronger effect = lower value 1.06 | locus YBR229C, strain ROT2, stronger effect = lower value 1.02 | locus YBR231C, strain swc5, stronger effect = lower value 0.965 | locus YBR279W, strain paf1, stronger effect = lower value 1 | locus YCL011C, strain gbp2, stronger effect = lower value 1.05 | locus YCL016C, strain dcc1, stronger effect = lower value 1.01 | locus YCL029C, strain bik1, stronger effect = lower value 1.03 | locus YCL061C, strain MRC1, stronger effect = lower value 1.05 | locus YCL069W, strain vba3, stronger effect = lower value 1.05 | locus YCR088W, strain abp1, stronger effect = lower value 1.02 | locus YDL005C, strain med2, stronger effect = lower value 1.03 | locus YDL035C, strain GPR1, stronger effect = lower value 1.05 | locus YDL040C, strain nat1, stronger effect = lower value 1 | locus YDL074C, strain BRE1, stronger effect = lower value 1.05 | locus YDL101C, strain DUN1, stronger effect = lower value 1.02 | locus YDL134C, strain PPH21, stronger effect = lower value 1.02 | locus YDL185W, strain tfp1, stronger effect = lower value 0.992 | locus YDL192W, strain arf1, stronger effect = lower value 1.03 | locus YDR001C, strain nth1, stronger effect = lower value 1.05 | locus YDR069C, strain doa4, stronger effect = lower value 1.02 | locus YDR101C, strain arx1, stronger effect = lower value 1.03 | locus YDR137W, strain rgp1, stronger effect = lower value 0.978 | locus YDR150W, strain NUM1, stronger effect = lower value 1.06 | locus YDR159W, strain sac3, stronger effect = lower value 1.01 | locus YDR162C, strain NBP2, stronger effect = lower value 1.02 | locus YDR195W, strain ref2 1.02 | locus YDR297W, strain sur2, stronger effect = lower value 1.04 | locus YDR318W, strain mcm21, stronger effect = lower value 1.01 | locus YDR334W, strain swr1, stronger effect = lower value 1.03 | locus YDR335W, strain msn5, stronger effect = lower value 1.05 | locus YDR388W, stronger effect = lower value 1.02 | locus YDR392W, strain spt3, stronger effect = lower value 1.1 | locus YDR502C, strain sam2, stronger effect = lower value 1.03 | locus YEL003W, strain gim4, stronger effect = lower value 1.02 | locus YEL037C, strain rad23, stronger effect = lower value 1.06 | locus YEL061C, strain CIN8 (second series), stronger effect = lower value 1.04 | locus YEL061C, strain CIN8, stronger effect = lower value 1.01 | locus YER015W, strain faa2, stronger effect = lower value 1.02 | locus YER016W, strain bim1, stronger effect = lower value 1.01 | locus YER110C, stronger effect = lower value 1.02 | locus YER111C, strain swi4, stronger effect = lower value 1.06 | locus YER155C, strain BEM2 (second series), stronger effect = lower value 1.07 | locus YER155C, strain BEM2, stronger effect = lower value 1.03 | locus YER167W, strain BCK2, stronger effect = lower value 1.02 | locus YFR010W, strain ubp6, stronger effect = lower value 1.05 | locus YGL078C, strain dbp3, stronger effect = lower value 1.03 | locus YGL086W, strain mad1, stronger effect = lower value 1.01 | locus YGL167C, strain pmr1, stronger effect = lower value 0.994 | locus YGL173C, strain kem1, stronger effect = lower value 1.04 | locus YGL227W, strain vid30, stronger effect = lower value 1.02 | locus YGL240W, strain doc1, stronger effect = lower value 1.06 | locus YGL248W, strain PDE1, stronger effect = lower value 1.03 | locus YGL253W, strain hxk2, stronger effect = lower value 1.04 | locus YGR078C, strain PAC10, stronger effect = lower value 1.05 | locus YGR135W, strain pre9, stronger effect = lower value 1.02 | locus YGR252W, strain gcn5, stronger effect = lower value 1.08 | locus YHR013C, strain ard1, stronger effect = lower value 1.03 | locus YHR027C, strain rpn1, stronger effect = lower value 1.05 | locus YHR030C, strain SLT2, stronger effect = lower value 1.04 | locus YHR079C, strain IRE1 (second series), stronger effect = lower value 1 | locus YHR094C, strain hxt1, stronger effect = lower value 1 | locus YHR129C, strain ARP1, stronger effect = lower value 1.04 | locus YHR142W, strain chs7, stronger effect = lower value 1.04 | locus YHR200W, strain rpn10, stronger effect = lower value 1.03 | locus YIL066C, strain RNR3, stronger effect = lower value 1.03 | locus YIL073C, strain SPO22, stronger effect = lower value 1.06 | locus YIL125W, strain kgd1, stronger effect = lower value 1 | locus YIR030C, strain dcg1, stronger effect = lower value 1.03 | locus YJL092W, strain hpr5, stronger effect = lower value 1.04 | locus YJL095W, strain BCK1 (second series), stronger effect = lower value 1.03 | locus YJL095W, strain BCK1, stronger effect = lower value 1.05 | locus YJL115W, strain asf1, stronger effect = lower value 1.06 | locus YJL129C, strain trk1, stronger effect = lower value 1.04 | locus YJL134W, strain LCB3, stronger effect = lower value 1.02 | locus YJL154C, strain vps35, stronger effect = lower value 1.07 | locus YJL164C, strain tpk1, stronger effect = lower value 1.04 | locus YJL166W, strain qcr8, stronger effect = lower value 1.04 | locus YJL168C, strain set2, stronger effect = lower value 1 | locus YJL187C, strain SWE1 (second series), stronger effect = lower value 1.03 | locus YJL187C, strain SWE1, stronger effect = lower value 1.04
